Experimental data from PubChem BioAssay (NCI).
Values joined by “and” are separate entries in the source; they are usually repeats but may differ in a detail not shown here. Identical values can stand only once. The panel holds about 83,000 compounds, 20% with a hit somewhere; the sample as a whole holds those more often.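 Cells were grown in 96-well plates and exposed to the test compound at a single concentration for 48 hours; results are reported as percent growth, with values below 10 considered active.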 Values without a mark were called inactive. Active and inactive are the calls of the source.

The compounds below were run on MDA-MB-468 breast (assay: NCI-60 one-dose screen, 48 h (100 = growth as untreated, 0 = no growth, -100 = all killed)). Conditions: 10 µM unless noted.

Row | Compound | growth
1 | O=C(Cn1c2ccccc2c2ccncc21)N/N=C/c1c[nH]c2ccccc12 | 43.4%
2 | COc1cc(-c2nc3ccc(-c4nnc(SCC(=O)Nc5ccc(C(C)=O)cc5)o4)cc3[nH]2)cc(OC)c1OC | 101%
3 | CCN1C(=O)N(CC)C2Nn3c(s/c(=C4\C(=O)N(C)c5ccccc54)c3=O)=NC21 (configuration not stated) | 12.2%
4 | COc1c(Cl)cc(Cl)c2ccc(C=C3C(=O)N(C)C(=O)N(C)C3=O)nc12 | 107%
5 | Cc1ccc(-c2ccc(Nc3ccccc3)nn2)cc1S(N)(=O)=O | 64%
6 | CCN(CC)CCN1CC(=O)Nc2cc(Cl)ccc21 | 98.7%
7 | Cc1[nH]c(-c2nc3ccccc3[nH]2)c(C)c1C(=O)N1CCc2sccc2C1 | 70.2%
8 | N#C/C(=C\c1cccc(C#N)c1)c1ccccc1 | 106%
9 | COc1cc(C2C(C#N)=C(c3c[nH]c4ccccc34)Nc3nc(N)[nH]c(=O)c32)cc(OC)c1OC (configuration not stated) | 13.2%
10 | C/C(Nc1ccc(Cl)c(Cl)c1)=C1\CCOC1=O | 70.5%
11 | Clc1cc2c(nn1)Nc1ccccc1S2 | 96.9%
12 | Cc1csc(/N=C(N)/N=C(\N)c2cccc(C#N)c2)n1 | 101%
13 | C=C(C)[C@@H]1CC[C@]2(C)CC[C@]3(C)[C@H](CC[C@@H]4[C@@]5(C)CCCNC(C)(C)[C@@H]5CC[C@]43C)[C@@H]12 | 26.2%
14 | CNC(=O)Cc1nc(-c2cccc(NS(=O)(=O)c3c(F)cccc3F)c2F)c(-c2ccnc(Nc3ccccc3)n2)s1 | 104%
15 | Cc1cccc(-c2nc(N(C)c3ccc4ncsc4c3)c3ccccc3n2)n1 | 51%
16 | C#C[C@]1(O)CC[C@H]2[C@@H]3CC=C4c5sc(N6CCN(C)CC6)nc5CC[C@]4(C)[C@H]3CC[C@@]21C | 47.6%
17 | CCCCC[C@@H]1Cc2cc(O)c(C(=O)O)c3c2[C@H](C[C@]2(OC[C@@H](CC(=O)[C@@](C)(CC)C(=O)OC)[C@@H]2C)O3)O1 | 110%
18 | CC(=O)c1c(C)nc(SCC(=O)Nc2ccc(Cl)cc2)n1-c1ccc(Cl)cc1 | 71.3%
19 | N#Cc1c(N)[nH]c(S)c1C#N | 103%

Row | Compound | growth
20 | COc1ccc(C(O)c2cc3c(N)c(C(=O)Nc4ccc(Cl)cc4)sc3nc2C)cc1 (configuration not stated) | 3.39% (active)
21 | Cn1c([N+](=O)[O-])cnc1/C=C1\Oc2ccc(Br)cc2C1=O | 13.1%
22 | CCC(C)C1NC(=O)c2nc(oc2-c2ccccc2)-c2csc(n2)-c2csc(n2)-c2nc(oc2C)-c2coc(n2)CNC(=O)C(C(C)CC)NC1=O (configuration not stated) | -76.9% (active)
23 | COc1cc(/C=N/Nc2nc3c([nH]2)c(=O)n(C)c(=O)n3C)ccc1O | 103% and 122%
24 | Cc1cc(SCc2ccc(Cl)cc2Cl)nc(SCc2ccc(Cl)cc2Cl)n1 | 104%
25 | CNc1cc(-c2cccc(OC(F)(F)F)c2)nc2ccc(N3CCCC3)cc12 | -69.7% (active) and -68% (active) and -66.2% (active)
26 | COc1cccc(/C=C/C(=O)c2sc(Nc3ccc(O)cc3)nc2C)c1 | 97.2%
27 | CCNC(=O)Oc1ccc(/C(=C(/C)c2ccc(OC)cc2)c2ccc(OCCN3CCCCCC3)cc2)cc1 | 38.3%
28 | O=C(c1nc2ccccc2[nH]1)C1C(c2ccc([N+](=O)[O-])cc2)C2CC3CCCCC3N2[C@@]12C(=O)Nc1cc(Cl)ccc12 (some centres not stated) | -1.98% (active)
29 | CS(=O)(=O)c1nccc(-c2c(-c3ccc(OCCc4ccccc4)cc3)nc3sccn23)n1 | -81.5% (active)
30 | COc1cc(-c2cncn2-c2ccc(-c3nc4ccc(F)cc4s3)cc2)ccc1F | 56.8%
31 | COc1cccc(C(=O)O)c1OC | 105%
32 | Cc1nnc(/N=C2\NC(=O)/C(=C/C=C/c3ccccc3)S2)s1 | 53%
33 | CCCCCCCCCCCCCCCCCCn1cc(COc2ccc(C=O)cc2)nn1 | 104%
34 | C=CN(C)S(C)(=O)=O | -3.6% (active)
35 | CCN1C(=O)N(CC)C2C1NN=c1s/c(=C\c3ccc(Cl)cc3Cl)c(=O)n12 (configuration not stated) | 5.35% (active)
36 | Cc1ccccc1-c1nc(C(Cl)Cl)nc2cc(-c3ccccc3)nn12 | 52.7%
37 | Nc1ccc(S(=O)(=O)Nc2ccsc2-c2nc(-c3ccccc3)no2)cc1 | 43.1%
